Source: PubChem (National Center for Advancing Translational Sciences (NCATS))
In the library only some 7.1% were active in any assay of this set; here they are far more common.
MCF10A rereplic: A quantitative high throughput screen for small molecules that induce DNA re-replication in MCF 10a normal breast cells; MCF 10A DNA re-replication, Hoechst nuclear intensity, 48 h; AID 624296, 2012; 350,000 tested, 2.9% active; Potency, µM (top dose mostly 46.1 µM), inactives show at the highest dose activity, positive = re-replication, most hits filed as activators; also: % of control where 0% means no effect; nearly all actives have a fitted effect of over 50% in size
p53 reactivation: qHTS assay for re-activators of p53 using a Luc reporter. H1299 p53-A138V BP100-luciferase reporter, luminescence, 24 h. Potency, µM (top dose mostly 92.2 µM), without a hit: at the highest dose activity change, positive = activation, usual class: activators. 320,000 tested, 0.063% active; also: % of control where 0% means no effect; nearly all actives have a fitted effect of over 45% in size
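p53-null H1299 cells stably carrying temperature-sensitive p53-A138V and a BP100-luciferase reporter were pinned with compounds (4-point, 1:5 series) and held 24 hrs at 37 deg C. Luminescence was read 10 min after detection reagent.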
ELG1 genotoxic: qHTS screen for small molecules that induce genotoxicity in human embryonic kidney (HEK293T) cells expressing luciferase-tagged ELG1; HEK293T ELG1-luciferase reporter, luminescence, 16 h; Potency, µM (series often up to 46 µM), for inactives: at the top dose activity change, positive = activation, actives largely listed as activators; 330,000 tested, 1.3% active; also: % of control where 0% means no effect; nearly all actives have a fitted effect of over 60% in size
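Step 1: seed 2,000 HEK293T ELG1-luciferase cells per well. Step 2: add compound or DMSO, incubate 16 hr at 37 °C. Step 3: ONE-Glo, 30 min at room temperature, read luminescence.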
ELG1 repair inh: qHTS screen for small molecules that inhibit ELG1-dependent DNA repair in human embryonic kidney (HEK293T) cells expressing luciferase-tagged ELG1 | AID 504467, 2011 | Potency, µM (titrated, usually from 46.1 µM), for the others: at the top dose activity change, negative = inhibition, most hits filed as inhibitors | HEK293T ELG1-luciferase reporter, luminescence, 16 h; DNA damage induced by 5-fluorouridine | 330,000 tested, 2.3% active; also: % is scaled to controls: 0 for no effect and ±100 for the full control effect; nearly all actives have a fitted effect of over 55% in size
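Quantitative HTS, concentration-response format. 2,000 cells/well co-treated with 5-fluorouridine and compound, 16 hr in 5% CO2 at 37 °C; ONE-Glo luminescence read after 30 min.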
SW480 rerep: A quantitative high throughput screen for small molecules that induce DNA re-replication in SW480 colon adenocarcinoma cells | SW480 DNA re-replication, Hoechst DNA content imaging, 48 h | AID 624297, 2012 | Potency, µM (doses to about 46.1 µM), for inactives: top-dose re-replication activation, hits mostly activators | 340,000 tested, 1.8% active; also: % of control where 0% means no effect; nearly all actives have a fitted effect of over 55% in size
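SW480 cells exposed to compounds for 48 hr at 37 C, 5% CO2, then Hoechst-stained 40 min. Nuclear DNA content imaged by fluorescence scanning (405 nm excitation, 500-530 nm emission); re-replication scored as increased high-intensity nuclei.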
A-T KAP1 phos: qHTS Assay for Identifying a Potential Treatment of Ataxia-Telangiectasia. F2112 A-T fibroblasts, KAP-1 phosphorylation AlphaLISA; neocarzinostatin DNA damage 30 min before lysis. Potency, µM (doses to about 57.5 µM), without a hit: top-dose activation, most hits filed as activators. 320,000 tested, 0.19% active. AID 485349, 2010; also: % of control where 0% means no effect; nearly all actives have a fitted effect of over 45% in size
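hTERT-immortalized A-T patient fibroblasts (F2112), 500 cells/well in OPTI-MEM, 1% FBS, got compounds for 60 min, then NCS for 30 min at 37C. Lysates were then assayed for phospho-KAP-1 by AlphaLISA (anti-pKAP1 donor, anti-KAP1 acceptor beads), 6 hr at 25C.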
Active calls of the source: *; [ ] = another dose, or the depositor's remark. Calls follow the shape of the dose curve; as a rule, active = well fitted curve in the direction sought with a large enough effect; inconclusive = small, poorly fitted or top-dose-only effect, or another doubt; inactive = no such curve, though single readings can be large; an effect the other way counts as inactive or inconclusive. Potency is read from the fitted curve at half-maximal effect.

`Cc1ccccc1NC(=O)CSc1nnc2ccc(-c3ccncc3)nn12` gave MCF10A rereplic -3%, p53 reactivation -6%, ELG1 genotoxic -20%, ELG1 repair inh -15%, SW480 rerep -101% and A-T KAP1 phos 1%.
Screening Cc1cc(Cl)c(S(=O)(=O)N2CCN(c3ccc(F)cc3)CC2)cc1OCC(N)=O returned MCF10A rereplic -4%, p53 reactivation -6%, ELG1 genotoxic -7%, ELG1 repair inh inconclusive and SW480 rerep 0%.
Screening S=C(NNc1ccc2ccccc2c1)NC1CCCCC1 returned MCF10A rereplic 4.6µM*, p53 reactivation inconclusive, ELG1 genotoxic 11%, ELG1 repair inh inconclusive, SW480 rerep inconclusive and A-T KAP1 phos -11%.
For COCCCN=C1NN=C(c2cc(C)n(Cc3ccco3)c2C)CS1 the results were MCF10A rereplic inconclusive, p53 reactivation inconclusive, ELG1 genotoxic 3.3µM*, ELG1 repair inh inconclusive, SW480 rerep 5.8µM* and A-T KAP1 phos 5%.
Screening CN1CCN(c2ccc(NC(=O)c3ccc(-c4ccc(Cl)cc4)o3)cc2)CC1 returned MCF10A rereplic 23µM*, p53 reactivation -19%, ELG1 genotoxic -11%, ELG1 repair inh inconclusive, SW480 rerep inconclusive and A-T KAP1 phos 9%.
CC(C)N=C(NC#N)SCc1ccccc1F was read as MCF10A rereplic -18%, p53 reactivation -3%, ELG1 genotoxic -1%, ELG1 repair inh 1%, SW480 rerep -1% and A-T KAP1 phos 1%.
`CC1C/C(=C\c2cccnc2)C(=O)/C(=C/c2cccnc2)C1` (stereo unspecified) gave MCF10A rereplic inconclusive, p53 reactivation -20%, ELG1 genotoxic -15%, ELG1 repair inh 2.1µM*, SW480 rerep inconclusive and A-T KAP1 phos inconclusive.
For O=C(O)CCCC1(C(=O)O)CCCC1 the results were MCF10A rereplic -24% and SW480 rerep 2%.
O=C(O)c1ccc(/C=N/NC(=O)C(O)(c2ccccc2)c2ccccc2)cc1 was read as MCF10A rereplic -15%, ELG1 genotoxic 2%, ELG1 repair inh 11%, SW480 rerep inconclusive and A-T KAP1 phos 0%.
O=c1[nH]c(O)c(/C=C2\C=Nc3ccc(Br)cc32)[nH]1 was read as MCF10A rereplic -2%, p53 reactivation -83%, ELG1 genotoxic 5%, ELG1 repair inh 1%, SW480 rerep 1% and A-T KAP1 phos 3%.
For Cc1csc(SCC(=O)Nc2cc(S(=O)(=O)N(C)C)ccc2C)n1 the results were MCF10A rereplic -18%, p53 reactivation 3%, ELG1 genotoxic 1%, ELG1 repair inh 2%, SW480 rerep -118% and A-T KAP1 phos 16%.
Screening Cc1ccc(OCc2cc(C(=O)N3CCN(c4ccccc4)CC3)no2)cc1C returned MCF10A rereplic -3%, p53 reactivation inconclusive, ELG1 genotoxic 3.7µM*, ELG1 repair inh inconclusive, SW480 rerep inconclusive and A-T KAP1 phos 4%.
COc1ccc(S(=O)(=O)NCc2ccccn2)cc1NC(=O)c1ccccc1C was read as MCF10A rereplic 3.7µM*, p53 reactivation 0%, ELG1 genotoxic 9%, ELG1 repair inh 9%, SW480 rerep 7.3µM* and A-T KAP1 phos -23%.
O=C(C1CCCN(c2ncnc3c2nc2n3CCCCC2)C1)N1CCN(c2ccc(Cl)cc2)CC1 (stereo unspecified) was read as MCF10A rereplic 15%, p53 reactivation 3%, ELG1 genotoxic -13%, ELG1 repair inh inconclusive, SW480 rerep inconclusive and A-T KAP1 phos 2%.
